{"source": "PubChem BioAssay (NCATS)", "note": "Where “and” joins values, the source holds several entries; their conditions need not be identical. Equal entries are not always repeated. Results filed as inconclusive are left out. Calls of active or inactive are those of the source. Calls follow the shape of the full dose curve.", "data": [{"target": "Vitamin D3 receptor (Homo sapiens) (UniProt P11473)", "sequence (P11473 whole entry, looked up)": "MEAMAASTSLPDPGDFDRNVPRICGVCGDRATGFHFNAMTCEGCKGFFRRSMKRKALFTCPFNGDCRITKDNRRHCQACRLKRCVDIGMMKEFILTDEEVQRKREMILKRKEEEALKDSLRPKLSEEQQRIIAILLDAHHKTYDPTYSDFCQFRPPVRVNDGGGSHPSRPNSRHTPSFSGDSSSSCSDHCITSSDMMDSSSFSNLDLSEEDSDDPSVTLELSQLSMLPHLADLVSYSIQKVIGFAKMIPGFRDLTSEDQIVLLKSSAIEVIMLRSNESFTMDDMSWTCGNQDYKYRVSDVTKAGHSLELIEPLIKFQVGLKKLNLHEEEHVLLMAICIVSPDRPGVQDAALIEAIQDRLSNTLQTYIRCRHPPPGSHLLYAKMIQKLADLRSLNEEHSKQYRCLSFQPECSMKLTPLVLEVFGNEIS", "test": "qHTS assay for small molecule agonists of vitamin D receptor signaling (AID 588543);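 also: 0% = DMSO basal and 100% = reference agonist control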", "details": "HEK293T VDR-UAS-bla, beta-lactamase ratio, 16 h; series mostly up to 76.8 µM; activation: at the top concentration", "procedure,_shortened": "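Reporter cells (HEK293T, VDR-UAS-bla) were seeded in medium with 2% charcoal-stripped serum and incubated 5 h, then compounds in concentration series were added for 16 h at 37 °C. Stimulation was scaled between DMSO basal and 50 nM 1α,25-dihydroxyvitamin D3.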", "values": [{"smiles": "CCCCCCCCCCCCc1ccccc1", "activation": "2.63% (inactive)"}, {"smiles": "C=CCOc1nc(OCC=C)nc(OCC=C)n1", "activation": "3.53% (inactive)"}, {"smiles": "CCCCCCCCCCCC(=O)OC", "activation": "-0.754% (inactive)"}, {"smiles": "CCCCCCCCCCCC[N+](C)(C)C", "activation": "-9.65% (inactive)"}, {"smiles": "CCCC/C=C\\CCCCCCCCCC=O", "activation": "3.76% (inactive)"}, {"smiles": "CCC(O)OCCCOC", "note": "(stereo not given)", "activation": "5.74% (inactive)"}, {"smiles": "CCCCCCCCCCCCCCC", "activation": "2.17% (inactive)"}, {"smiles": "Oc1ccc(C(c2ccc(O)cc2)C(Cl)(Cl)Cl)cc1", "activation": "-1.66% (inactive)"}, {"smiles": "CC(C)(N=C=O)c1cccc(C(C)(C)N=C=O)c1", "activation": "-1.65% (inactive)"}, {"smiles": "CC(C)C(=O)OC(=O)C(C)C", "activation": "2.48% (inactive)"}, {"smiles": "CC1=CC(=O)CC(C)(C)C1", "activation": "0.72% (inactive)"}, {"smiles": "CCCCCCCC/C=C\\CCCCCCCCO", "activation": "0.375% (inactive)"}, {"smiles": "CCCCCCCC[Si](OCC)(OCC)OCC", "activation": "-3.39% (inactive)"}, {"smiles": "CCCCCCCCCCCCCCCO", "activation": "1.36% (inactive)"}, {"smiles": "COc1cc(Cl)c(OC)cc1N", "activation": "1.12% (inactive)"}, {"smiles": "Cc1ccc(C(C)(C)C)c(O)c1", "activation": "1.22% (inactive)"}, {"smiles": "CC(COc1ccc(C(C)(C)C)cc1)OS(=O)OCCCl", "note": "(stereo not given)", "activation": "-9.73% (inactive)"}, {"smiles": "CCOC(=O)C(C)Oc1ccc(Oc2nc3ccc(Cl)cc3o2)cc1", "note": "(stereo not given)", "activation": "3.07% (inactive)"}, {"smiles": "O=C(O)CCCCCCC(=O)O", "activation": "-0.366% (inactive)"}, {"smiles": "COC(OC)(C(=O)c1ccccc1)c1ccccc1", "activation": "-0.223% (inactive)"}, {"smiles": "CC(C)(C)[C@H](O)[C@H](Cc1ccc(Cl)cc1)n1cncn1", "outcome": "inactive"}, {"smiles": "CCOC(=O)[C@H](C)Oc1ccc(Oc2nc3ccc(Cl)cc3o2)cc1", "activation": "-3.42% (inactive)"}, {"smiles": "CCCCCCC(O)CCCCCCCCCCC(=O)O", "note": "(stereo not given)", "activation": "-9.97% (inactive)"}, {"smiles": "CCOCCOCCOC(C)=O", "activation": "1.05% (inactive)"}, {"smiles": "CCOCCOCCOCC", "activation": "-4.01% (inactive)"}, {"smiles": "CCOc1ccc(NC(=O)OC(C)C)cc1OCC", "activation": "-3.26% (inactive)"}, {"smiles": "CC(C)Nc1nc(N)nc(Cl)n1", "outcome": "inactive"}, {"smiles": "CCC(C)OC(=O)N1CCCCC1CCO", "note": "(stereo not given)", "activation": "-1.46% (inactive)"}]}, {"tested_on": "not listed separately", "test": "qHTS assay for small molecule agonists of retinoid X receptor alpha signaling (AID 588544);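 as to activation: 0% = DMSO basal wells and 100% = reference agonist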", "details": "HEK293T RXRa-UAS-bla, beta-lactamase reporter, 18 h; 530 nm emission", "values": [{"smiles": "CC(C)CCCCCCCCCCCCCCC(=O)O", "max response": "-6.99%"}, {"smiles": "CCCCCCCCCCCCc1ccccc1", "max response": "-7.45%"}, {"smiles": "C=CCOc1nc(OCC=C)nc(OCC=C)n1", "max response": "-0.634%"}, {"smiles": "CCOC(=O)c1ccccc1C", "max response": "-8.14%"}, {"smiles": "CCCCCCCCCCCCN", "max response": "7.66%"}, {"smiles": "CCC(O)OCCCOC", "note": "(stereo not given)", "max response": "-7.67%"}, {"smiles": "C=CCCCCCCCCCC", "max response": "-13.8%"}, {"smiles": "CC(C)(N=C=O)c1cccc(C(C)(C)N=C=O)c1", "max response": "8.92%"}, {"smiles": "CC(C)C(=O)OC(=O)C(C)C", "max response": "-11.3%"}, {"smiles": "CC1=CC(=O)CC(C)(C)C1", "max response": "-20.2%"}, {"smiles": "CCCCCCCC/C=C\\CCCCCCCCO", "max response": "-18.5%"}, {"smiles": "CCCCCCCCCCCCCCCO", "max response": "-7.63%"}, {"smiles": "COc1cc(Cl)c(OC)cc1N", "max response": "-3.24%"}, {"smiles": "O=S(=O)(O)c1cc(S(=O)(=O)O)c2c(N=Nc3ccccc3)c(O)ccc2c1", "max response": "-6.55%"}, {"smiles": "Cc1ccc(C(C)(C)C)c(O)c1", "max response": "-12.1%"}, {"smiles": "CCOC(=O)C(C)Oc1ccc(Oc2nc3ccc(Cl)cc3o2)cc1", "note": "(stereo not given)", "max response": "11.3%"}, {"smiles": "O=C(O)CCCCCCC(=O)O", "max response": "5.03%"}, {"smiles": "CC(C)CCCCOC(=O)c1ccccc1C(=O)OCCCCC(C)C", "max response": "6.42%"}, {"smiles": "COC(OC)(C(=O)c1ccccc1)c1ccccc1", "max response": "-1.48%"}, {"smiles": "CC(C)(C)[C@H](O)[C@H](Cc1ccc(Cl)cc1)n1cncn1", "max response": "-4.23%"}, {"smiles": "COCCOCCOCCOC", "max response": "-14.6%"}, {"smiles": "CCCCCCC(O)CCCCCCCCCCC(=O)O", "note": "(stereo not given)", "max response": "-2.57%"}, {"smiles": "CCOCCOCCOC(C)=O", "max response": "0.881%"}, {"smiles": "CCOCCOCCOCC", "max response": "-3.22%"}, {"smiles": "CCCCCCC(C)(C)S", "max response": "-19.5%"}, {"smiles": "CC(C)Nc1nc(N)nc(Cl)n1", "max response": "2.38% and -17.2%"}, {"smiles": "CCC(C)OC(=O)N1CCCCC1CCO", "note": "(stereo not given)", "max response": "-14.7%"}, {"smiles": "CCCCCCCCCC(=O)OC", "max response": "-16.2%"}]}, {"target": "Retinoic acid receptor RXR-alpha (Homo sapiens) (UniProt P19793)", "sequence (P19793 whole entry, looked up)": "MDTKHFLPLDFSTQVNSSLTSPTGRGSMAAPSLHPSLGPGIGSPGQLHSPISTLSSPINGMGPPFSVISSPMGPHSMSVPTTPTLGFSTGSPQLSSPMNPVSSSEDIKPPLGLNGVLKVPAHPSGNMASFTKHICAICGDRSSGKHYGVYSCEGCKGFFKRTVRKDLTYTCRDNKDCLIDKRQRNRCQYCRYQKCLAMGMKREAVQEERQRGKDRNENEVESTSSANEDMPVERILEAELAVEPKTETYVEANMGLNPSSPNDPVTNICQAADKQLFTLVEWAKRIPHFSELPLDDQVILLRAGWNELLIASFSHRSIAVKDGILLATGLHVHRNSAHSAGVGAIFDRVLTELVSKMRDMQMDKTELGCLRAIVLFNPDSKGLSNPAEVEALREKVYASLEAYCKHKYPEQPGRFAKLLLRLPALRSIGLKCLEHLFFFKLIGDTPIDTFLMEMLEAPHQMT", "test": "qHTS assay for small molecule agonists of retinoid X receptor alpha signaling (AID 588544)", "details": "HEK293T RXRa-UAS-bla, beta-lactamase reporter, 18 h; series mostly up to 76.7 µM; activation: at the top concentration", "values": [{"smiles": "CC(C)CCCCCCCCCCCCCCC(=O)O", "activation": "0.0658% (inactive)"}, {"smiles": "CCCCCCCCCCCCc1ccccc1", "activation": "3.85% (inactive)"}, {"smiles": "C=CCOc1nc(OCC=C)nc(OCC=C)n1", "activation": "-3.64% (inactive)"}, {"smiles": "CCOC(=O)c1ccccc1C", "activation": "-2.07% (inactive)"}, {"smiles": "CCCCCCCCCCCCN", "activation": "10.8% (inactive)"}, {"smiles": "CCC(O)OCCCOC", "note": "(stereo not given)", "activation": "-15.5% (inactive)"}, {"smiles": "C=CCCCCCCCCCC", "activation": "2.76% (inactive)"}, {"smiles": "CC(C)(N=C=O)c1cccc(C(C)(C)N=C=O)c1", "activation": "-7.83% (inactive)"}, {"smiles": "CC(C)C(=O)OC(=O)C(C)C", "activation": "11.5% (inactive)"}, {"smiles": "CC1=CC(=O)CC(C)(C)C1", "activation": "0.0658% (inactive)"}, {"smiles": "CCCCCCCC/C=C\\CCCCCCCCO", "activation": "-1.32% (inactive)"}, {"smiles": "CCCCCCCCCCCCCCCO", "activation": "22% (inactive)"}, {"smiles": "COc1cc(Cl)c(OC)cc1N", "activation": "5.82% (inactive)"}, {"smiles": "O=S(=O)(O)c1cc(S(=O)(=O)O)c2c(N=Nc3ccccc3)c(O)ccc2c1", "activation": "11.1% (inactive)"}, {"smiles": "Cc1ccc(C(C)(C)C)c(O)c1", "activation": "20.1% (inactive)"}, {"smiles": "CCOC(=O)C(C)Oc1ccc(Oc2nc3ccc(Cl)cc3o2)cc1", "note": "(stereo not given)", "activation": "-11.3% (inactive)"}, {"smiles": "O=C(O)CCCCCCC(=O)O", "activation": "6.48% (inactive)"}, {"smiles": "CC(C)CCCCOC(=O)c1ccccc1C(=O)OCCCCC(C)C", "activation": "-14.4% (inactive)"}, {"smiles": "COC(OC)(C(=O)c1ccccc1)c1ccccc1", "activation": "9.12% (inactive)"}, {"smiles": "CC(C)(C)[C@H](O)[C@H](Cc1ccc(Cl)cc1)n1cncn1", "activation": "16.2% (inactive)"}, {"smiles": "COCCOCCOCCOC", "activation": "24.1% (inactive)"}, {"smiles": "CCCCCCC(O)CCCCCCCCCCC(=O)O", "note": "(stereo not given)", "activation": "-6.97% (inactive)"}, {"smiles": "CCOCCOCCOC(C)=O", "activation": "-6.61% (inactive)"}, {"smiles": "CCOCCOCCOCC", "activation": "9.38% (inactive)"}, {"smiles": "CCCCCCC(C)(C)S", "activation": "15.2% (inactive)"}, {"smiles": "CC(C)Nc1nc(N)nc(Cl)n1", "Potency": "inactive"}, {"smiles": "CCC(C)OC(=O)N1CCCCC1CCO", "note": "(stereo not given)", "activation": "30% (inactive)"}, {"smiles": "CCCCCCCCCC(=O)OC", "activation": "2.76% (inactive)"}]}, {"target": "Thyroid hormone receptor beta (Homo sapiens) (UniProt P10828)", "sequence (P10828 whole entry, looked up)": "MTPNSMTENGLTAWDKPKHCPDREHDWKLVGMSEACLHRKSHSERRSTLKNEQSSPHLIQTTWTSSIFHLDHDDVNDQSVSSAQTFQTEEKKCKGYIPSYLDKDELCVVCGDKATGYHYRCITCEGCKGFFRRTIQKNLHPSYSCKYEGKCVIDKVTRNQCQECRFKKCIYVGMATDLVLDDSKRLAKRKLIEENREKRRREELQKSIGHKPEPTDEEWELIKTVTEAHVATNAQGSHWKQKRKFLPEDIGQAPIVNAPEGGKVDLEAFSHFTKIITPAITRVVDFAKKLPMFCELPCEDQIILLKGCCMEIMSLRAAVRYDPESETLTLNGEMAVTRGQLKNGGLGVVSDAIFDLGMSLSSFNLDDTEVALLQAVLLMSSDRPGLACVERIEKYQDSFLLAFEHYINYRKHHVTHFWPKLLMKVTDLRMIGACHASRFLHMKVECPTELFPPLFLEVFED", "test": "qHTS assay for small molecule agonists of thyroid hormone receptor beta signaling (AID 588545);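 also: 0% = DMSO only and 100% = 10 nM T3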", "details": "TR-UAS-bla GripTite HEK 293, beta-lactamase ratio, agonist mode, 18 h; series mostly up to 76.7 µM; activation: at the top concentration", "procedure,_shortened": "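TR-UAS-bla-GripTite HEK 293 cells in medium with 2% charcoal/dextran FBS, 0.1 mM NEAA and 1 mM sodium pyruvate were treated with titrated compounds for 18 hrs at 37 C. Beta-lactamase reporter was read with CCF4 dye (ex 405, em 460/530 nm); EC50 from Hill fits.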", "values": [{"smiles": "CC(C)CCCCCCCCCCCCCCC(=O)O", "activation": "13.2% (inactive)"}, {"smiles": "CCOC(=O)c1ccccc1C", "activation": "-4.33% (inactive)"}, {"smiles": "CCCCCCCCCCCC[N+](C)(C)C", "activation": "-8.04% (inactive)"}, {"smiles": "CCCC/C=C\\CCCCCCCCCC=O", "activation": "-1.1% (inactive)"}, {"smiles": "CCCCCCCCCCCCN", "activation": "-6.27% (inactive)"}, {"smiles": "CCC(O)OCCCOC", "note": "(stereo not given)", "activation": "-2.48% (inactive)"}, {"smiles": "CCCCCCCCCCCCCCC", "activation": "-3.05% (inactive)"}, {"smiles": "Oc1ccc(C(c2ccc(O)cc2)C(Cl)(Cl)Cl)cc1", "activation": "-7.78% (inactive)"}, {"smiles": "CC(C)(N=C=O)c1cccc(C(C)(C)N=C=O)c1", "activation": "-9.52% (inactive)"}, {"smiles": "CC(C)C(=O)OC(=O)C(C)C", "activation": "17.2% (inactive)"}, {"smiles": "CC1=CC(=O)CC(C)(C)C1", "activation": "1.77% (inactive)"}, {"smiles": "CCCCCCCC/C=C\\CCCCCCCCO", "activation": "-9.61% (inactive)"}, {"smiles": "CCCCCCCC[Si](OCC)(OCC)OCC", "activation": "-2.03% (inactive)"}, {"smiles": "CCCCCCCCCCCCCCCO", "activation": "-6.04% (inactive)"}, {"smiles": "O=S(=O)(O)c1cc(S(=O)(=O)O)c2c(N=Nc3ccccc3)c(O)ccc2c1", "activation": "6.31% (inactive)"}, {"smiles": "Cc1ccc(C(C)(C)C)c(O)c1", "activation": "-4.91% (inactive)"}, {"smiles": "CC(COc1ccc(C(C)(C)C)cc1)OS(=O)OCCCl", "note": "(stereo not given)", "activation": "-5.64% (inactive)"}, {"smiles": "CCOC(=O)NCCOc1ccc(Oc2ccccc2)cc1", "activation": "-1.47% (inactive)"}, {"smiles": "O=C(O)CCCCCCC(=O)O", "activation": "2.06% (inactive)"}, {"smiles": "COC(OC)(C(=O)c1ccccc1)c1ccccc1", "activation": "-0.753% (inactive)"}, {"smiles": "CC(C)C[C@H](NC(=O)OCC1c2ccccc2-c2ccccc21)C(=O)O", "activation": "-4.76% (inactive)"}, {"smiles": "COC(=O)CCSCCC(=O)OC", "activation": "-2.97% (inactive)"}, {"smiles": "CC(C)(C)[C@H](O)[C@H](Cc1ccc(Cl)cc1)n1cncn1", "Potency": "inactive"}, {"smiles": "COCCOCCOCCOC", "activation": "-2.32% (inactive)"}, {"smiles": "CCCCCCC(O)CCCCCCCCCCC(=O)O", "note": "(stereo not given)", "activation": "0.55% (inactive)"}, {"smiles": "CCOCCOCCOC(C)=O", "activation": "0% (inactive)"}, {"smiles": "CCOCCOCCOCC", "activation": "0.508% (inactive)"}, {"smiles": "CCOc1ccc(NC(=O)OC(C)C)cc1OCC", "activation": "-4.4% (inactive)"}, {"smiles": "CCCCCCC(C)(C)S", "activation": "2% (inactive)"}, {"smiles": "CC(C)Nc1nc(N)nc(Cl)n1", "Potency": "inactive"}, {"smiles": "CCC(C)OC(=O)N1CCCCC1CCO", "note": "(stereo not given)", "activation": "4.99% (inactive)"}]}]}
